About 83,000 compounds went through this panel and 20% of them were active in at least one assay; those are over-represented in the sample as a whole.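 Compound tested at a single concentration for 48 hours in 96-well plates; a percent growth value below 10 was scored as active.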 Values without a mark were called inactive. The source made the active and inactive calls.
Experiments:
Assay in all cases: NCI-60 one-dose screen, 48 h (100 = growth as untreated, 0 = no growth, -100 = all killed)
Conditions in all cases: 10 µM unless noted
NCI-H23 lung = system: NCI-H23 lung
NCI-H226 lung = system: NCI-H226 lung
NCI-H322M lung = system: NCI-H322M lung
HOP-62 NSCLC = system: HOP-62 NSCLC
NCI-H460 lung = system: NCI-H460 lung
HOP-92 NSCLC = system: HOP-92 NSCLC
NCI-H522 lung = system: NCI-H522 lung
A549/ATCC NSCLC = system: A549/ATCC NSCLC
786-0 renal = system: 786-0 renal
COLO 205 colon = system: COLO 205 colon

Structure (SMILES)	growth (NCI-H23 lung)	growth (NCI-H226 lung)	growth (NCI-H322M lung)	growth (HOP-62 NSCLC)	growth (NCI-H460 lung)	growth (HOP-92 NSCLC)	growth (NCI-H522 lung)	growth (A549/ATCC NSCLC)	growth (786-0 renal)	growth (COLO 205 colon)
[2H]c1nc(Nc2ncc(F)c(-c3cc(F)c4nc(C)n(C(C)C)c4c3)n2)c([2H])c([2H])c1CN1CCN(C([2H])([2H])C([2H])([2H])[2H])CC1	50.6%	49.1%	44.6%	47%	53.1%	66.9%	58.1%	38.8%	39%	–
CCN(CC)CCCNC(=O)c1ccc(N)cc1	101%	101%	94.7%	98.5%	103%	101%	101%	105%	100%	–
CN(C)c1cnccn1	91.9%	85.4%	114%	90.3%	93.8%	94.4%	45.9%	91.3%	98.3%	–
CCCn1nc(-c2ccccc2)c2c(-c3ccccc3)onc2c1=O	85.6%	87.5%	95.4%	74.2%	98.1%	75.6%	62.6%	89%	94.1%	–
CC(=O)Nc1nccs1	95%	100%	88.2%	95.6%	98.8%	89.1%	87%	99.3%	107%	–
CCC(O)(C(c1ccccc1)c1ccccn1)C(c1ccccc1)c1ccccn1 (stereo not given)	110%	104%	98.6%	106%	110%	109%	102%	104%	105%	105%
O=C1/C(=C/c2ccccc2[N+](=O)[O-])COc2ccc(O)c(O)c21	-4.09% (active)	-8.66% (active)	33.3%	30.3%	0.563% (active)	-9.78% (active)	-45.2% (active)	30.8%	10.6%	-32.6% (active)
COc1ccc(C2=NC(=O)NC2c2ccc(OC)cc2)cc1 (stereo not given)	68.3%	74%	132%	42.3%	72.9%	26%	54%	82.8%	38.6%	58.7%
Cn1ccnc1C(=O)/C=C/c1ccc(C(=O)Nc2ccc(S(F)(F)(F)(F)F)cc2)cc1	17.8%	43.9%	15.4%	24.4%	-4.08% (active)	95.8%	42.9%	31.5%	15.9%	9.14% (active)
CN(C)CCC(O)(Cc1ccccc1)c1ccccc1 (stereo not given)	100%	115%	120%	111%	112%	106%	116%	106%	105%	107%
CCOC(=O)c1nnn(C(Cc2ccccc2Cl)C(=O)OCC)c1C (stereo not given)	105%	103%	108%	93.4%	101%	93.5%	68.9%	82.6%	102%	105%
Cn1cc(-c2ccc3nc(-c4ccc(CC(=O)Nc5cc(C(C)(C)C)no5)cc4)cnc3c2)cn1	41.8% [30 µM]	30.8% [30 µM]	26.7% [30 µM]	61.3% [30 µM]	21.1% [30 µM]	-3.39% [30 µM] (active)	26.6% [30 µM]	33.9% [30 µM]	35.7% [30 µM]	61.6% [30 µM]
CCCCNC(=O)c1cc(NCc2cc(O)ccc2O)ccc1O	93.4%	106%	91.3%	84.4%	106%	67.7%	-55.7% (active)	77.1%	80.4%	108%
CC[C@]1(O)C[C@H]2CN(CCc3c([nH]c4ccccc34)[C@@](C(=O)OC)(c3cc4c(cc3OC)N(C=O)[C@H]3[C@@](O)(C(=O)OC)[C@H](OC(C)=O)[C@]5(CC)C=CCN6CC[C@]43[C@@H]65)C2)C1	290%	28.2%	43.7%	11.7%	-2.68% (active)	72.3%	-13.1% (active)	16.6%	12.4%	-57.2% (active)

— PubChem BioAssay (NCI)
